These results are taken from PubChem BioAssay (Tox21).

The structures appear in SMILES notation. Inconclusive results are not listed. Active and inactive are the calls of the source. Unless noted, the call rests on the fitted dose curve; in most records, active means well fitted curve in the direction sought with a large enough effect in the repeat runs; inconclusive means weak or mixed curves; inactive means no such curve, though single readings can be large; an effect the other way counts as inactive or inconclusive.

Assay [1] is described as follows: qHTS assay to identify small molecule antagonists of the estrogen related receptor (ERR) signaling pathway from Tox21 library - cell viability counter screen (AID 1224834). Further: nearly all actives have a fitted effect of over 30% in size. Further: potency means the concentration at half of the fitted maximal effect. The essentials: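 ERR cells, 2,000/well; 6 h settle at 37 C/5% CO2; pin-tool compound transfer in DMSO; 17.5 h at 37 C; CellTiter-Fluor, 30 min; fluorescence intensity.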
(qHTS replaces the single test concentration by a dilution series.)

Assay [2] addresses Luciferin 4-monooxygenase (Photinus pyralis) (UniProt P08659). Put plainly: qHTS assay to identify small molecule inhibitors of firefly luciferase (AID 1224835). Further: nearly all actives have a fitted effect of over 25% in size. Further: potency means the concentration at half of the fitted maximal effect. The essentials:
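Inhibition of purified Photinus luciferase is measured by luminescence. Substrate levels (D-luciferin, ATP) sit at their KM values. Each compound is tested in a concentration series.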

Assay [3] in a line: qHTS assay to identify small molecule agonists of the constitutive androstane receptor (CAR) signaling pathway - cell viability counter screen (AID 1224836). Further: nearly all actives have a fitted effect of over 45% in size. Further: potency means the concentration at half of the fitted maximal effect. The method in brief: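 Using CellTiter-Fluor, viability of HepG2 cells harbouring hCAR and CYP2B6-2.2kb was measured following 23 h incubation with a 15-concentration compound series plus PK11195 (0.75 uM final).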
Assay [4] can be described thus: qHTS assay to identify small molecule antagonists of the constitutive androstane receptor (CAR) signaling pathway - cell viability counter screen (AID 1224837). Further: nearly all actives have a fitted effect of over 45% in size. Further: potency means the concentration at half of the fitted maximal effect. The method in brief: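 Viability was measured with CellTiter-Fluor in a HepG2 line carrying stably transfected hCAR and a CYP2B6-2.2kb construct. Cells were exposed for 23 hr at 37 C to 15 compound concentrations with 50 nM CITCO as agonist.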

The target of assay [5] is Nuclear receptor subfamily 1 group I member 3 (Homo sapiens) (UniProt Q14994). Description: qHTS assay to identify small molecule agonists of the constitutive androstane receptor (CAR) signaling pathway (AID 1224839). Further: nearly all actives have a fitted effect of over 15% in size. Further: potency means the concentration at half of the fitted maximal effect. The method in brief: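 Double-stable HepG2 cells (hCAR, CYP2B6-2.2kb) seeded 4 h before compound addition. Exposure 24 h with 0.75 uM PK11195 final. Luciferase detected by ONE-Glo.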
Nuclear receptor subfamily 1 group I member 3 (Homo sapiens), sequence (Q14994 whole entry, looked up): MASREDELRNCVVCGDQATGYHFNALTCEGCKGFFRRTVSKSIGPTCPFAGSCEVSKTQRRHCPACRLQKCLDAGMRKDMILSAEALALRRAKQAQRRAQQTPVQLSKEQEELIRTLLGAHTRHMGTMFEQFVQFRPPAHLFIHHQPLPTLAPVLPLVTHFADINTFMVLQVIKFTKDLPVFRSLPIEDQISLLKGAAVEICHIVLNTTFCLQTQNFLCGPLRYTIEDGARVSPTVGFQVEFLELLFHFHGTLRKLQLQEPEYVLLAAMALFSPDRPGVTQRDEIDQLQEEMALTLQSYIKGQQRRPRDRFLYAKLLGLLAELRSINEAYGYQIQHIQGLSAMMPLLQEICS

Assay [6] is described as follows: qHTS assay to identify small molecule antagonists of the estrogen related receptor signaling pathway with the pleiotropic PPARgamma coactivator (PGC) from Tox21 10K library - cell viability counter screen (AID 1224840; active means well fitted cell-killing curve with a large enough effect in the repeat runs, not every such curve was filed as active; further: nearly all actives have a fitted effect of over 40% in size; further: potency means the concentration at half of the fitted maximal effect). The method in brief: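 Multiplexed viability counter screen in the PGC/ERR cell line: cells treated with DMSO-dissolved compounds for 17.5 hours at 37 C, then viability measured as CellTiter-Fluor fluorescence.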

Assay [7] can be described thus: qHTS assay to identify small molecule antagonists of the estrogen related receptor signaling pathway with the pleiotropic PPARgamma coactivator (PGC) from Tox21 10K library (AID 1224841; call rule not given here; further: actives are mostly falling curves and most rising ones were filed inactive; nearly all actives have a fitted effect of over 50% in size; further: potency means the concentration at half of the fitted maximal effect). The essentials:
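Steps: plate 2,000 PGC/ERR cells per well; incubate 6 h at 37 C with 5% CO2; transfer compounds from DMSO stocks by pin tool; incubate 18 h at 37 C; add One-Glo; measure luminescence 30 min later.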

In assay [8] the target is Thyrotropin receptor (Homo sapiens) (UniProt P16473). Description: qHTS assay to identify small molecule agonists of the thyroid stimulating hormone receptor (TSHR) signaling pathway (AID 1224843; calls by dose curve; further: nearly all actives have a fitted effect of over 45% in size). The essentials: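 Agonist activity read as cAMP rise via d2/cryptate HTRF competition, 1 h room-temperature detection, in HEK293 cells expressing TSHR. Fifteen-point titrations, each run in triplicate, with a 30 min room-temperature incubation beforehand.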
Thyrotropin receptor (Homo sapiens), sequence (P16473 whole entry, looked up): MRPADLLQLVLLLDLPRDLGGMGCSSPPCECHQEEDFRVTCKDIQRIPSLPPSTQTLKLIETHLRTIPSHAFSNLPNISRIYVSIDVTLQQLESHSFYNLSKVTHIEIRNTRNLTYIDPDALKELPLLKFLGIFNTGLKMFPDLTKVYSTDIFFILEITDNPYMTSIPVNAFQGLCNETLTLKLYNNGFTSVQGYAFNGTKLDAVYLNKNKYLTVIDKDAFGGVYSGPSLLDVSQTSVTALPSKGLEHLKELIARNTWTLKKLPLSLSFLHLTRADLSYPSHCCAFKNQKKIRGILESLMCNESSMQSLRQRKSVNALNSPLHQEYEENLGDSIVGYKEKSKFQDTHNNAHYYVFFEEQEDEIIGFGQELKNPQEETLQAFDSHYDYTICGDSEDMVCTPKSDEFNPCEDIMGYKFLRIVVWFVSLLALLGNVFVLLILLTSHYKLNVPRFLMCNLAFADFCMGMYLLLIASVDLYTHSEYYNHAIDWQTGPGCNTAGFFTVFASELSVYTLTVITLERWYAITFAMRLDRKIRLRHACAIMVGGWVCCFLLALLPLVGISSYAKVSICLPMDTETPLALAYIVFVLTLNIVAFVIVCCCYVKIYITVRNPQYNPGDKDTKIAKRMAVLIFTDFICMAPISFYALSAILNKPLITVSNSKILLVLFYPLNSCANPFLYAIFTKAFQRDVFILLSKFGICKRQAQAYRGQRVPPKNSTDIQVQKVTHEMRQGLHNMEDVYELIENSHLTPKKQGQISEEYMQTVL

Assay [9] has as its target Nuclear receptor subfamily 1 group I member 3 (Homo sapiens) (UniProt Q14994). Put plainly: qHTS assay to identify small molecule antagonists of the constitutive androstane receptor (CAR) signaling pathway (AID 1224838).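 Further: HepG2 cells stably expressing hCAR with CYP2B6 luciferase reporter stimulated by CITCO; nearly all actives have a fitted effect of over 40% in size.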 The essentials:
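Antagonist mode used CITCO at a final 50 nM to activate CAR in human hepatoma HepG2 cells carrying stable hCAR and a 2.2 kb CYP2B6 promoter-luciferase construct. Compounds were tested at 15 concentrations over 24 h, with luminescence as the end point.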

The nature of assay [10]: qHTS assay to identify small molecule agonists of the estrogen related receptor signaling pathway with the pleiotropic PPARgamma coactivator (PGC) from Tox21 10K library (AID 1224842). Further: nearly all actives have a fitted effect of over 15% in size. Further: potency means the concentration at half of the fitted maximal effect. The method in brief:
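Luminescence from One-Glo (30 min, room temperature) measured after PGC/ERR cells had 18 h at 37 C with pinned compound (23 nL in DMSO). Cells had been seeded at 2,000 per well and pre-incubated 6 h.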

Luciferin 4-monooxygenase (Photinus pyralis), sequence (P08659 whole entry, looked up): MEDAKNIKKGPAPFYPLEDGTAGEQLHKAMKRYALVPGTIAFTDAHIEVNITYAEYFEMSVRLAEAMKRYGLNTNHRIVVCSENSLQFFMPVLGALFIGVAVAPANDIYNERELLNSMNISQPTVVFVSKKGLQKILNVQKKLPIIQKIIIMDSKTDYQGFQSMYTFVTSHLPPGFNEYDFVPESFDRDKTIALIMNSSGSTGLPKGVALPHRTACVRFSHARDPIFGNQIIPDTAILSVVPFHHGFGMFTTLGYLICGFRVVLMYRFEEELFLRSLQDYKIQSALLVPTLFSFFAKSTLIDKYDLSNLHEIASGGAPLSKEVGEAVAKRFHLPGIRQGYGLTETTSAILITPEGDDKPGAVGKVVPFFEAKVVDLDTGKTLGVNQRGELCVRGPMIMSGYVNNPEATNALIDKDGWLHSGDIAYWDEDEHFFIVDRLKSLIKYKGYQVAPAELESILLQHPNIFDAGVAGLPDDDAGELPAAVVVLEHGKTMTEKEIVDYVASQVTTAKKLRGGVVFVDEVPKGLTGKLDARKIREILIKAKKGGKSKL

Consider `CC/C=C\CCCCCO`, for which the Potency result in assay [1], in assay [2], in assay [3], in assay [4], in [5] and in [6] was “inactive” in each case. Besides, the Potency entry in [7] and in assay [8] was “inactive” each time.
In the case of `CC(C)(C)c1ccc(C(O)CCCN2CCC(C(O)(c3ccccc3)c3ccccc3)CC2)cc1` (stereo not drawn), the Potency is 11.9 µM (active) in [1], 23.7 µM (active) in assay [3] and 26.6 µM (active) in [4]. Moreover, the Potency entry in [2] and in [5] was “inactive” throughout.
Regarding `CC(C)CCOC(=O)/C=C/c1ccccc1`, the Potency entry in [1], in assay [3], in [4], in [9], in [6] and in [8] was “inactive” in each case. Moreover, in [2], the Potency is 8 µM (active).
As to `Cc1cc(-n2nc3ccc(Cl)cc3n2)c(O)c(C(C)(C)C)c1`, the Potency entry in assay [1], in [2], in assay [3], in assay [4], in assay [5] and in [6] was “inactive” throughout. In addition, the Potency entry in [7], in [10] and in assay [8] was “inactive” throughout.
For `O=C(O)c1cc(O)c2ccccc2c1O`, the Potency in assay [1] is 27.3 µM (active); in [2], 31.7 µM (active); in assay [3] it was 21.7 µM (active); in assay [4] it was 24.3 µM (active); in assay [5], 1.54 µM (active). In assay [10], the Potency entry is “inactive”.
Take `COc1cccc(OC)c1C(=O)O`: the Potency result in assay [1], in assay [2], in [3], in [4], in assay [9] and in [6] was “inactive” each time. The Potency result in assay [8] is “inactive”.
On to `COC(C)=O`, for which the Potency entry in assay [1], in assay [2], in [3], in assay [4] and in assay [5] was “inactive” in each case.
Take `O=C(O)c1cc(=O)c2ccccc2o1`: the Potency entry in assay [1], in assay [2], in [3], in [4], in assay [9] and in assay [10] was “inactive” throughout. The Potency entry in assay [8] is “inactive”.
`C=CC(=O)OCCOC(=O)C=C`: the Potency entry in assay [1], in [2], in assay [3], in [4], in assay [5] and in [6] was “inactive” throughout. For the same compound, the Potency entry in assay [8] is “inactive”.
`COc1cc(C)ccc1O`: the Potency entry in assay [1], in assay [2], in [3], in assay [4], in assay [5] and in assay [6] was “inactive” each time. For the same compound, the Potency result in [7], in assay [10] and in assay [8] was “inactive” throughout.
With `CC1=Nc2ccccc2C1(C)C`, the Potency entry in assay [1], in [3], in [4], in [6], in [7] and in assay [8] was “inactive” each time. In addition, the Potency in assay [2] is 20 µM (active); in assay [10] it was 30.7 µM (active).
Consider `O=C(Nc1ccc2c(O)c(N=Nc3ccc(N=Nc4ccc(S(=O)(=O)O)cc4)cc3)c(S(=O)(=O)O)cc2c1)c1ccccc1`, for which the Potency was 24.3 µM (active) in [1]; 35.6 µM (active) in [2]; 24.3 µM (active) in assay [3]; 27.3 µM (active) in [4]; 24.3 µM (active) in assay [6]; 27.3 µM (active) in assay [7]. Also, the Potency entry in assay [10] and in assay [8] was “inactive” each time.
For the compound `Cc1c(F)c(N2CCNC(C)C2)cc2c1c(=O)c(C(=O)O)cn2C1CC1` (stereo not drawn), the Potency result in assay [1], in assay [2], in [3], in [9], in assay [5] and in [6] was “inactive” each time. For the same compound, the Potency entry in assay [10] and in assay [8] was “inactive” each time.
For the compound `Nc1nc(-c2ccccc2)cs1`, the Potency entry in assay [1], in assay [3], in [4], in assay [6], in assay [10] and in assay [8] was “inactive” each time. Moreover, the Potency in [2] is 31.6 µM (active).
With `C=C(C)c1cccc(C(=C)C)c1`, the Potency result in assay [1], in assay [2], in assay [3], in assay [9], in [5] and in assay [6] was “inactive” each time. In addition, the Potency result in [8] was “inactive”.
As to `[Cu+]`, the Potency entry in assay [1], in assay [3], in [4] and in assay [8] was “inactive” throughout. For the same compound, the Potency in assay [2] is 35.6 µM (active).
Take `CCCCNS(=O)(=O)c1ccc(C)cc1`: the Potency result in [1], in assay [2], in [3], in [9] and in assay [6] was “inactive” in each case.
